# Screens from PubChem.
# Most compounds without a hit are left out; they make up all but 2.9% or so of the library.
# mIDH1 inhibitor: human IDH1 R132H inhibition; O75874; IDH1-R132H enzyme, NADPH consumption, diaphorase/resazurin fluorescence; Potency, µM (doses to about 76.6 µM), for the others: at the highest dose activity change, negative = inhibition, hits mostly inhibitors; 390,000 compounds, 0.093% hits; note: potency is the fitted concentration of half-maximal effect; % is set by controls: 0 for no effect and ±100 for the full control effect; nearly all actives have a fitted effect of over 65% in size
# Target sequence (O75874 whole entry R132H, stated change not applied): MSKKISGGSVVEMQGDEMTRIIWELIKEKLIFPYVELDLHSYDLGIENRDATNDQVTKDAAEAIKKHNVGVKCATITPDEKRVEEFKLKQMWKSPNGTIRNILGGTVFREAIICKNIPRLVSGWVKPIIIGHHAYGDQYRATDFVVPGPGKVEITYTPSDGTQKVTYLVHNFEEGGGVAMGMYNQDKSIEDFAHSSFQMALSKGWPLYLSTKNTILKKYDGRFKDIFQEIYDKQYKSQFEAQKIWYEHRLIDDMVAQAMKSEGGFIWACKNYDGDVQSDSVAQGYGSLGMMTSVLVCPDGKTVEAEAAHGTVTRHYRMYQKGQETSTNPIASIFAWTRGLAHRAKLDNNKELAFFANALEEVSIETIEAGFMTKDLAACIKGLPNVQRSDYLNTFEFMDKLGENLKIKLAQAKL
#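 IDH1-R132H (0.5 ug/mL dispensed) in pH 7.5 Tris buffer was preincubated 30 min with compound, then given a substrate mix of 0.016 mM NADPH and 2 mM alpha-KG for 80 min at room temperature; remaining NADPH was read by diaphorase/resazurin fluorescence.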
# DRD3 agonist: agonists of human D3 dopamine receptor; P35462; D3R DiscoveRx beta-arrestin cells, luminescence, 90 min; max activation, %; 410,000 compounds, 0.58% hits; in the data active = max activation above about 30%; note: 0% is about no effect
#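 Agonist mode: compounds and dopamine controls were applied to plated cells for 90 min at 37 degrees C after an overnight attachment at 1500 cells/well. Luminescent read-out followed 30 - 60 minutes at room temperature with DiscoveRx detection reagent.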
# B2AR arrestin: agonists driving beta-arrestin recruitment to human beta2-adrenergic receptor. P07550. beta-arrestin recruitment to beta2AR, cell-based reporter. Potency, µM (titrated, usually from 46.1 µM), for inactives: top-dose activation, actives largely listed as activators. 330,000 compounds, 0.02% hits;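 note: potency is the fitted concentration of half-maximal effect; 0% = DMSO controls and full agonism = EC100 isoproterenol or metaproterenol; nearly all actives have a fitted effect of over 65% in size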
# Integrin act MD: activators of alpha7 integrin expression for muscular dystrophy | 350,000 compounds, 0.064% hits | Potency, µM (titrated, usually from 38.3 µM), for the others: at the top dose activation, actives largely listed as activators | alpha7betagal myoblasts, beta-gal FDG fluorescence, 48 h;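 note: potency is the fitted concentration of half-maximal effect; 100% = response of the positive control SU9516; nearly all actives have a fitted effect of over 60% in size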
#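 alpha7betagal+/- myoblasts (passage 13, 250/well) treated 48 h at 37C with compounds at 1:260 dilution of DMSO stock. Lysed, then beta-galactosidase activity read as FDG fluorescence (ex 480/em 540) after 30 min, with pre-read for autofluorescence.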
# D3 antag: blocks the human D3 dopamine receptor | D3R cells, DiscoveRx beta-arrestin luminescence, antagonist mode; hits give low values | max response, negative = inhibition, % | 360,000 compounds, 2.5% hits | AID 652054; in the data active = max response below about -50%; inconclusive = no clear call, values can overlap the other calls; note: % is set by controls: 0 for no effect and ±100 for the full control effect
#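 Cells plated overnight at 1500 cells/well, then exposed to library compounds with dopamine controls for 90 minutes at 37 degrees C. DiscoveRx reagent added for 30–60 minutes at room temperature; luminescence read, quantitative HTS format.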
# Starred values were filed as active, the others as inactive; ? = inconclusive; · = no result given; [ ] = dose if it differs, or a comment. Unless noted, calls come from the whole dose curve; as a rule, active = well fitted curve in the direction sought with a large enough effect; inconclusive = small, poorly fitted or top-dose-only effect, or another doubt; inactive = no such curve, though single readings can be large; an effect the other way counts as inactive or inconclusive.
SMILES,mIDH1 inhibitor,DRD3 agonist,B2AR arrestin,Integrin act MD,D3 antag
Cc1cc(C)cc(Nc2cc(C(=O)NCc3ccccc3)c3ccccc3n2)c1,0%,11,·,·,·
C=CCn1c(SCC(=O)N(CC)C2CCS(=O)(=O)C2)nnc1-c1ccccc1 (configuration not stated),9%,3,0%,31%,-18
CCCC1=NN2C(=N)/C(=C\c3cc(C)n(-c4cc(C)cc(C)c4)c3C)C(=O)N=C2S1,5%,-9,0%,-11%,-57*
O=C1CCN(Cc2ccccc2)CCN1[C@H](CO)c1ccccc1,-2%,-9,0%,3%,-51*
CC(C)(C)c1ccc(C(=O)CC(Sc2ccc(Cl)cc2)C(=O)O)cc1 (configuration not stated),-8%,-17,0%,-49%,-64*
O=C(O)CN(CC(=O)O)CC1=CC2C(=CC1=O)Oc1cc(O)c(CN(CC(=O)O)CC(=O)O)cc1C21OC(=O)c2ccccc21 (configuration not stated),·,2,·,·,·
C=CCN(c1ccccc1)S(=O)(=O)c1cccc(C(=O)NC2CCN(Cc3ccccc3)CC2)c1,3%,-27,0%,-15%,-79*
C=CC1=C2C=C(C3CC3)N(CCCN(CC)CC)C=C2C(=O)C(C)(OC(=O)c2ccco2)C1=O (configuration not stated),3%,46*,·,13%,-13
CCN(C(=O)CSc1nc(C)nc2sc(C)c(C)c12)c1ccc(F)cc1,-11%,-2,0%,26%,-2
CN(C)S(=O)(=O)c1cccc(CNCC2COc3ccccc3O2)c1 (configuration not stated),0%,31*,0%,-34%,?
C[C@@H]1CC=C[C@H]2[C@H]1C(=O)N(Cc1ccccc1)[C@H]2c1ccc(-c2ccoc2)cc1F,6%,-26,-1%,-7%,-62*
Cc1ccc2nc(Cl)c3cc(C(=O)NC4CCC(C)CC4)sc3c2c1 (configuration not stated),-11%,-3,·,·,·
COc1cc2c(cc1OC)CN(Cc1ccc(OC)c(C)c1OC)CC2,0%,-7,0%,-30%[7.66 µM],-77*
COc1ccc(-c2nc(CSc3nc4ncccc4[nH]3)c(C)o2)cc1OC,-1%,2,·,·,·
COc1cccc(/C=C2\Oc3cc(OCC(=O)N4CCCC4)ccc3C2=O)c1OC,-5%,2,-1%,1%,14
COc1ccccc1N1CCN(Cc2ccc(O)c3ncccc23)CC1,-2%,-87,?,-64%,-105*
COc1ccc(-c2noc(CCCCC(=O)N3CCN(c4cc(C)ccc4C)CC3)n2)cc1,2%,53*,0%,-8%,100
Cn1ccc2cc(-c3ccc4ncnc(NCc5ccc6c(c5)OCO6)c4c3)ccc21,·,·,-1%,·,·
COc1cc(-c2nnc(-c3ccc(N4CCOCC4)cc3)o2)cc(OC)c1OC,7%,38*,0%,1%,24
CCOC(=O)N1CCC(Nc2c(Nc3ccc(F)cc3)c(=O)c2=O)CC1,2%,-8,0%,-55%,-89*
COc1ccc(-c2cc(C(=O)Nc3c(C(=O)c4ccc(C)c(F)c4)oc4ccccc34)no2)cc1,10%,-16,·,·,·
CCC(C)(C)n1nnnc1C(c1cc2ccc(OC)cc2[nH]c1=O)N1CCN(C2CCCCC2)CC1 (configuration not stated),2%,-24,-1%,5%[7.66 µM],-64*
O=C(CSc1nncc2ccccc12)Nc1ccc(C(=O)O)cc1,-3%,0,-1%,10%,-17
C/C=C\C=C/C(=O)Nc1cccc(C2=NOC3(C2)C[C@H](C(N)=O)N(C(=O)CC)C3)c1 (some centres not stated),-9%,31*,0%,21%,-5
COc1ccccc1N1CCN(c2nc3ccc(C)cc3n3nnnc23)CC1,5%,0,·,·,·
SMILES,mIDH1 inhibitor,DRD3 agonist,B2AR arrestin,Integrin act MD,D3 antag
CCCCN1CCc2c(c3ccccc3n2Cc2ccccc2)C1,17%,-21,0%,-57%,-93*
Cc1cccc(N2CCN(C(=O)c3c(-c4ccccc4)noc3C)CC2)c1C,0%,-6,0%,12%,-17
Cn1c(SCC(=O)N/N=C/C=C/c2ccco2)nc2ccccc21,2%,1,18µM*,-33%,1
CCOC(=O)N1CCC(Nc2c(-c3ccc(C)cc3)c(=O)c2=O)CC1,6%,-4,10%,-17%,10
CCN(CC)c1ccc(NC(=O)c2c(C)nn(-c3ccc(F)cc3)c2-n2cccc2)c(C)c1,1%,-1,·,·,·
CC1CCC(NC(=O)c2ccc3c(c2)N(Cc2cccc(Cl)c2)C(=O)c2ccccc2S3=O)CC1 (configuration not stated),-8%,-9,·,·,·
